Source: PubChem BioAssay (NCI)
The panel holds about 79,000 compounds, 15% with a hit somewhere; the sample as a whole holds those more often. The source made the active and inactive calls. No stated cut-off is given here; in the data, active means growth inhibition above about 70%; inactive means the rest.

Columns and labels:
[1] = NCI Yeast Anticancer Drug Screen. Data for the rad52 strain (AID 147);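 further: 0% = growth of vehicle-treated control cultures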; settings: S. cerevisiae rad52 mutant growth inhibition, hits give high values
In short: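 Genetically altered yeast (DNA damage repair defect) treated with compound; inhibition calculated relative to vehicle.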

[2] = NCI Yeast Anticancer Drug Screen. Data for the wt1 strain (AID 149);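 further: 0% = growth of vehicle-treated wt1 cultures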; settings: S. cerevisiae wt1 strain (SPY 50644) growth inhibition, hits give high values
In short: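 Yeast wt1 strain exposed to compounds; growth inhibition measured relative to vehicle-treated controls.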

[3] = NCI Yeast Anticancer Drug Screen. Data for the rad50EPP+ strain (AID 151);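 further: 0% = growth of vehicle-treated control cultures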; settings: S. cerevisiae rad50 mutant strain, hits give high values
In short: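 Strain rad50EPP+; compound exposure; % growth inhibition vs vehicle.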

[4] = NCI Yeast Anticancer Drug Screen. Data for the mgt1 strain (AID 153); settings: S. cerevisiae mgt1 mutant growth inhibition, hits give high values
In short: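 Read-out: yeast growth inhibition vs vehicle control. Strain mgt1, drawn from a panel altered in DNA damage repair or cell cycle control.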

[5] = NCI Yeast Anticancer Drug Screen. Data for the rad50 strain (AID 155);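 further: 0% = growth of vehicle-only cultures of the same strain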; settings: S. cerevisiae rad50 strain growth inhibition, hits give high values
In short: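 Yeast carrying a defined DNA repair defect were exposed to test compounds, and growth was compared with vehicle-treated controls to give percent inhibition.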

[6] = NCI Yeast Anticancer Drug Screen. Data for the mec2-1 strain (AID 157); settings: S. cerevisiae mec2-1 strain, hits give high values
In short: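 Cells of the genetically defined mec2-1 yeast strain are incubated with test compound. Inhibition of growth is calculated against vehicle-treated controls.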

[7] = NCI Yeast Anticancer Drug Screen. Data for the rad14 strain (AID 159);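 further: 0% = growth of vehicle-treated control cultures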; settings: S. cerevisiae rad14 strain growth inhibition, hits give high values
In short: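 Yeast cells carrying a defined DNA-repair defect were exposed to compounds, and growth inhibition was calculated relative to vehicle-treated control cultures.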

[8] = NCI Yeast Anticancer Drug Screen. Data for the sgs1 mgt1 strain (AID 161);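 further: 0% = growth of cultures given vehicle only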; settings: S. cerevisiae sgs1 mgt1 strain, hits give high values
In short: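 Read-out: growth inhibition vs vehicle controls. Cells: mutant yeast strain deficient in DNA damage repair.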

[9] = NCI Yeast Anticancer Drug Screen. Data for the CLN2oe strain (AID 163);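 further: 0% = growth of vehicle-only control cultures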; settings: S. cerevisiae CLN2oe strain, hits give high values
In short: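 Strain altered in cell-cycle control, incubated with compound; growth compared to solvent-treated controls.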

[10] = NCI Yeast Anticancer Drug Screen. Data for the cln2 rad14 strain (AID 165);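 further: 0% = growth equal to vehicle treated cultures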; settings: S. cerevisiae cln2 rad14 strain, hits give high values
In short: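 The screen exposed genetically defined yeast (cln2 rad14) to test compounds and scored growth inhibition relative to vehicle-treated controls.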

[11] = NCI Yeast Anticancer Drug Screen. Data for the bub3 strain (AID 167); settings: S. cerevisiae bub3 mutant strain, hits give high values
In short: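 Compounds were applied to a genetically altered yeast strain carrying a cell-cycle control defect. Growth inhibition was scored against vehicle-treated controls.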

[12] = NCI Yeast Anticancer Drug Screen. Data for the wt2 strain (AID 169);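 further: 0% = growth of vehicle-treated yeast cultures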; settings: S. cerevisiae wt2 strain growth inhibition, hits give high values
In short: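 Steps: yeast strain treated with compound; growth recorded; inhibition calculated relative to cultures given vehicle alone.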

[13] = NCI Yeast Anticancer Drug Screen. Data for the mlh1 strain (AID 171);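 further: 0% = growth of vehicle-treated control cultures of the same strain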; settings: S. cerevisiae mlh1 strain growth inhibition, hits give high values
In short: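 Yeast screen: mutant strain plus compound, growth scored against vehicle control wells.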

[14] = NCI Yeast Anticancer Drug Screen. Data for the sgs1 strain (AID 173);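 further: 0% = growth of vehicle-only control cultures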; settings: S. cerevisiae sgs1 mutant, hits give high values
In short: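 Inhibition of yeast growth served as the measure. The mutant strain was treated with each compound, and growth was normalised to cultures receiving vehicle alone.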

[15] = NCI Yeast Anticancer Drug Screen. Data for the mlh1 rad18 strain (AID 175); settings: S. cerevisiae mlh1 rad18 strain growth inhibition, hits give high values
In short: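 Compound-treated yeast growth, normalised to vehicle controls. Strain bears defined DNA repair mutations.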

[16] = NCI Yeast Anticancer Drug Screen. Data for the rad18 strain (AID 177); settings: S. cerevisiae rad18 mutant growth inhibition, hits give high values
In short: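 Inhibition values reflect reduced yeast growth compared with vehicle-treated controls, using a strain engineered with a DNA damage repair defect.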

[17] = at 5.0 µM (retest, dose inferred, filed as 0.5)
[18] = at 50.0 µM (retest, dose inferred, filed as 5.0)

Measured: growth inhibition

COc1ccc(O)c(/C=N\Nc2ccccc2)c1
inactive: [1]; at 1.2 µM -10% | [1]; at 3.7 µM -11% | [1]; at 11.0 µM -3% | [1]; at 33.0 µM 54% | [1]; at 100.0 µM 55% | [2]; at 1.2 µM -1% | [2]; at 3.7 µM 5% | [2]; at 11.0 µM 11% | [2]; at 33.0 µM 12% | [2]; at 100.0 µM 33% | [3]; at 1.2 µM -8% | [3]; at 3.7 µM -18% | [3]; at 11.0 µM 13% | [3]; at 33.0 µM 50% | [4]; at 1.2 µM -6% | [4]; at 3.7 µM -7% | [4]; at 11.0 µM -6% | [4]; at 33.0 µM -6% | [4]; at 100.0 µM 36% | [5]; at 1.2 µM -14% | [5]; at 3.7 µM -9% | [5]; [17] -124% | [5]; at 11.0 µM -4% | [5]; at 33.0 µM 25% | [6]; at 1.2 µM -6% | [6]; at 3.7 µM -5% | [6]; [17] -52% | [6]; at 11.0 µM -5% | [6]; at 33.0 µM -5% | [6]; [18] -12% | [6]; at 100.0 µM -2% | [7]; at 1.2 µM 0% | [7]; at 3.7 µM -1% | [7]; at 11.0 µM 5% | [7]; at 33.0 µM 30% | [8]; [17] -64% | [8]; [18] -22% | [9]; at 1.2 µM -8% | [9]; at 3.7 µM -9% | [9]; at 11.0 µM -14% | [9]; at 33.0 µM -14% | [9]; at 100.0 µM 21% | [10]; [17] -61% | [10]; [18] -19% | [11]; at 1.2 µM -9% | [11]; at 3.7 µM -9% | [11]; [17] -73% | [11]; at 11.0 µM -9% | [11]; at 33.0 µM 6% | [11]; [18] -4% | [11]; at 100.0 µM 49% | [12]; at 1.2 µM 3% | [12]; at 3.7 µM 8% | [12]; at 11.0 µM 21% | [12]; at 33.0 µM 51% | [13]; at 1.2 µM -13% | [13]; at 3.7 µM -8% | [13]; at 11.0 µM -7% | [13]; at 33.0 µM -2% | [14]; at 1.2 µM -13% | [14]; at 3.7 µM -9% | [14]; at 11.0 µM 11% | [14]; at 33.0 µM 39% | [15]; [17] -132% | [15]; [18] 13%
active: [3]; at 100.0 µM 70% | [5]; [18] 71% | [5]; at 50.0 µM 99.4% | [5]; at 100.0 µM 73% | [6]; at 50.0 µM 99.3% | [7]; at 100.0 µM 94% | [8]; at 50.0 µM 98.8% | [10]; at 50.0 µM 99% | [11]; at 50.0 µM 98.9% | [12]; at 100.0 µM 96% | [13]; at 100.0 µM 74% | [14]; at 100.0 µM 94% | [15]; at 50.0 µM 98.5%

CN1CCc2ccccc2C1Cc1ccccc1NC(=O)c1sc2ccccc2c1Cl (stereo unspecified)
inactive: [1]; at 1.2 µM -35% | [1]; at 3.7 µM -38% | [1]; at 11.0 µM -15% | [1]; at 33.0 µM -8% | [2]; at 1.2 µM -23% | [2]; at 3.7 µM -22% | [2]; at 11.0 µM -13% | [2]; at 33.0 µM 22% | [3]; at 1.2 µM -21% | [3]; at 3.7 µM -9% | [3]; at 11.0 µM 19% | [3]; at 33.0 µM 68% | [4]; at 1.2 µM -19% | [4]; at 3.7 µM -24% | [4]; at 11.0 µM 19% | [5]; at 1.2 µM -33% | [5]; at 3.7 µM -36% | [5]; [17] 8% | [5]; at 11.0 µM -22% | [5]; at 33.0 µM 29% | [6]; at 1.2 µM -39% | [6]; at 3.7 µM -29% | [6]; [17] -7% | [6]; at 11.0 µM -2% | [6]; at 33.0 µM 36% | [6]; [18] 68% | [7]; at 1.2 µM -50% | [7]; at 3.7 µM -40% | [7]; at 11.0 µM -24% | [8]; [17] -7% | [9]; at 1.2 µM 14% | [9]; at 3.7 µM 7% | [9]; at 11.0 µM 14% | [9]; at 33.0 µM 62% | [10]; [17] -10% | [10]; [18] 60% | [11]; at 1.2 µM -54% | [11]; at 3.7 µM -22% | [11]; [17] 7% | [11]; at 11.0 µM -33% | [11]; at 33.0 µM 22% | [12]; at 1.2 µM -13% | [12]; at 3.7 µM -13% | [12]; at 11.0 µM -3% | [13]; at 1.2 µM -22% | [13]; at 3.7 µM -16% | [13]; at 11.0 µM 8% | [14]; at 1.2 µM -25% | [14]; at 3.7 µM -20% | [14]; at 11.0 µM 18% | [15]; [17] -8% | [16]; at 1.2 µM -38% | [16]; at 3.7 µM -23% | [16]; at 11.0 µM -16% | [16]; at 33.0 µM 26%
active: [1]; at 100.0 µM 93% | [2]; at 100.0 µM 88% | [3]; at 100.0 µM 83% | [4]; at 33.0 µM 95% | [4]; at 100.0 µM 93% | [5]; [18] 97% | [5]; at 50.0 µM 96.8% | [5]; at 100.0 µM 90% | [6]; at 50.0 µM 98% | [6]; at 100.0 µM 92% | [7]; at 33.0 µM 89% | [7]; at 100.0 µM 93% | [8]; [18] 99% | [8]; at 50.0 µM 99% | [9]; at 100.0 µM 93% | [10]; at 50.0 µM 77.3% | [11]; [18] 94% | [11]; at 50.0 µM 97.5% | [11]; at 100.0 µM 92% | [12]; at 33.0 µM 89% | [12]; at 100.0 µM 93% | [13]; at 33.0 µM 90% | [13]; at 100.0 µM 93% | [14]; at 33.0 µM 90% | [14]; at 100.0 µM 89% | [15]; [18] 93% | [15]; at 50.0 µM 98.2% | [16]; at 100.0 µM 90%
